Reference: PubChem BioAssay (NCATS)
Records with an inconclusive call do not appear. Entries that show only a call come without a potency. A number with no mark means an inactive call. Activity calls are given as the source filed them. Calls follow the shape of the full dose curve.

Columns and labels:
[1] = Primary qHTS for inhibitors of SARS-S pseudo-typed particle cell entry (AID 1479145); also: nearly all actives have a fitted effect of over 45% in size
[2] = Primary qHTS for Huh7 cytotoxicity: counterscreen for inhibitors of MERS-S pseudotyped particle cell entry (AID 1479147)
[3] = Primary qHTS for Vero E6 cytotoxicity: counterscreen for inhibitors of SARS-S pseudo-typed particle cell entry (AID 1479150)
[4] = Primary qHTS for inhibitors of MERS-S pseudo-typed particle cell entry (AID 1479149); also: nearly all actives have a fitted effect of over 60% in size

C[C@H](NC(CCc1ccccc1)C(=O)O)C(=O)N1CCC[C@H]1C(=O)O (some centres not stated)
Potency [1]: inactive
Potency [2]: inactive
Potency [3]: inactive

CO[C@@]1(NC(=O)C(C(=O)O)c2ccc(O)cc2)C(=O)N2C(C(=O)O)=C(CSc3nnnn3C)CO[C@@H]21 (some centres not stated)
Potency [1]: inactive
Potency [2]: inactive
Potency [3]: inactive

CC(C)CN(C[C@@H](OP(=O)(O)O)[C@H](Cc1ccccc1)NC(=O)O[C@H]1CCOC1)S(=O)(=O)c1ccc(N)cc1
Potency [2]: inactive
Potency [4]: inactive
Potency [3]: inactive

O=C1CN(/N=C/c2ccc([N+](=O)[O-])o2)C(=O)N1
Potency [1]: inactive
Potency [3]: inactive

CN1C[C@@H]2C[C@H]1CN2c1cc2c(cc1F)c(=O)c(C(=O)O)cn2C1CC1
Potency [1]: inactive
Potency [2]: inactive
Potency [3]: inactive

NC(CO)(CO)CO
Potency [2]: inactive
Potency [4]: inactive
Potency [3]: inactive

Nc1cc(C(Cl)=C(Cl)Cl)c(S(N)(=O)=O)cc1S(N)(=O)=O
Potency [1]: inactive
Potency [2]: inactive
Potency [3]: inactive

CC(=O)N(CC(O)CO)c1c(I)c(C(=O)NCC(O)CO)c(I)c(C(=O)NCC(O)CO)c1I (configuration not stated)
Potency [2]: inactive
Potency [4]: inactive
Potency [3]: inactive

COCCOC(=O)C1=C(C)NC(C)=C(C(=O)OC(C)C)C1c1cccc([N+](=O)[O-])c1 (configuration not stated)
Potency [1]: inactive
Potency [2]: inactive
Potency [3]: inactive

Cc1ccnc(NS(=O)(=O)c2ccc(N)cc2)n1
Potency [2]: inactive
Potency [4]: inactive
Potency [3]: inactive

CC(C(=O)O)c1ccc2c(c1)CC(=O)c1ccccc1S2 (configuration not stated)
Potency [1]: inactive
Potency [2]: inactive
Potency [3]: inactive

CCCCN(CCCC)CCCOC(=O)c1ccc(N)cc1
Potency [1]: inactive
Potency [4]: inactive
Potency [3]: inactive

O=C(C1CCCCC1)N1CC(=O)N2CCCc3ccccc3C2C1 (configuration not stated)
Potency [2]: inactive
Potency [4]: inactive
Potency [3]: inactive

O=C(/C=C/c1ccccc1)OCc1ccccc1
Potency [2]: inactive
Potency [4]: inactive
Potency [3]: inactive

CCN1CC(CCN2CCOCC2)C(c2ccccc2)(c2ccccc2)C1=O (configuration not stated)
Potency [2]: inactive
Potency [4]: inactive
Potency [3]: inactive

O=C(NCC(O)CO)c1c(I)c(C(=O)NCC(O)CO)c(I)c(N(CCO)C(=O)CO)c1I (configuration not stated)
Potency [2]: inactive
Potency [4]: inactive
Potency [3]: inactive

Cc1cc2c(cc1S(N)(=O)=O)S(=O)(=O)CCC2
Potency [1]: inactive
Potency [2]: inactive
Potency [3]: inactive

O=C(O)CCCCC1CCSS1 (configuration not stated)
Potency [1]: inactive
Potency [4]: inactive
Potency [3]: inactive

C[N+](C)(C)CCCCCC[N+](C)(C)C
Potency [2]: inactive
Potency [4]: inactive
Potency [3]: inactive

C=C1[C@H](CO)[C@@H](O)C[C@@H]1n1cnc2c(=O)[nH]c(N)nc21
Potency [2]: inactive
Potency [4]: inactive
Potency [3]: inactive

COc1ccc(C(=O)NCc2ccc(OCCN(C)C)cc2)cc1OC
Potency [2]: inactive
Potency [4]: inactive
Potency [3]: inactive

CCCCC(CC)CN1CN(CC(CC)CCCC)CC(C)(N)C1 (configuration not stated)
Potency [2]: inactive
Potency [4]: inactive
Potency [3]: inactive

NS(=O)(=O)c1cc(Cl)c(Cl)c(S(N)(=O)=O)c1
Potency [2]: inactive
Potency [4]: inactive
Potency [3]: inactive

CC(C)(Sc1cc(C(C)(C)C)c(O)c(C(C)(C)C)c1)Sc1cc(C(C)(C)C)c(O)c(C(C)(C)C)c1
Potency [2]: inactive
Potency [4]: inactive
Potency [3]: inactive

CNC[C@H](O)c1cccc(O)c1
Potency [2]: inactive
Potency [4]: inactive
Potency [3]: inactive

CCCCCCCCCCCC(=O)[O][Sn]([CH2]CCC)([CH2]CCC)[O]C(=O)CCCCCCCCCCC
Potency [2]: inactive
Potency [4]: inactive
Potency [3]: inactive

NCCCNCCSP(=O)(O)O
outcome [2]: inactive [at 11.4 µM]
outcome [4]: inactive [at 11.4 µM]
activity change, negative = cytotoxicity [3]: 2.55% [at 11.4 µM]

O=C(OOC(=O)c1ccccc1)c1ccccc1
Potency [2]: inactive
Potency [4]: inactive
Potency [3]: inactive

CC[C@H](C)C(=O)O[C@H]1C[C@H](O)C=C2C=C[C@H](C)[C@H](CC[C@@H](O)C[C@@H](O)CC(=O)O)[C@H]21
Potency [2]: inactive
Potency [4]: inactive
Potency [3]: inactive

CC(C)[C@H](N)C(=O)OCC(CO)OCn1cnc2c(=O)[nH]c(N)nc21 (some centres not stated)
Potency [2]: inactive
Potency [4]: inactive
Potency [3]: inactive

C[C@@H]1O[C@@H]1P(=O)(O)O
Potency [2]: inactive
Potency [4]: inactive
Potency [3]: inactive

Clc1cccc(Cl)c1NC1=NCCN1
Potency [2]: inactive
Potency [4]: inactive
Potency [3]: inactive

O=C1[O][Bi][O]c2ccccc21
outcome [2]: inactive [at 0.573 µM]
outcome [4]: inactive [at 0.573 µM]
outcome [3]: inactive [at 0.573 µM]

CO/N=C(/C(=O)N[C@@H]1C(=O)N2C(C(=O)OCOC(=O)C(C)(C)C)=C(C)CS[C@H]12)c1csc(N)n1
Potency [2]: inactive
Potency [4]: inactive
Potency [3]: inactive

CCn1cc(C(=O)O)c(=O)c2cnc(N3CCNCC3)nc21
Potency [2]: inactive
Potency [4]: inactive
Potency [3]: inactive

COC(=O)CCCCC(CCSS/C(CCO)=C(\C)N(C=O)Cc1cnc(C)nc1N)SC(C)=O (configuration not stated)
Potency [2]: inactive
Potency [4]: inactive
Potency [3]: inactive
